# Data as given in PubChem BioAssay (EPA / NIEHS).
# Values joined by “and” are separate entries in the source; they are usually repeats but may differ in a detail not shown here. Identical values can stand only once. Inconclusive results are not listed. Active and inactive are the calls of the source. The calls were made as follows, unless noted: active = hit-call score of the fitted dose curve at least 0.9, where 1 is the maximum; inactive = score below 0.9.
# Key:
# DIO1 (gene 1733) = experiment: CCTE_GLTED_hDIO1: CCTE's human Deiodinase 1 (DIO1) Inhibition Assay, Great Lakes Toxicology and Ecology Division (GLTED) Lab (AID 2283987; active = hit-call score of the fitted dose curve at least 0.9, where 1 is the maximum;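 also: isolated human DIO1 enzyme in a cell-free setup rather than cells; enzyme activity read as free iodide liberated from substrate via Sandell-Kolthoff colorimetry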)
# Method in brief: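 Cell-free human DIO1 enzyme incubated 3 h with test chemical; iodide freed from substrate then measured by Sandell-Kolthoff absorbance. Run in triplicate; loss of signal relative to DMSO taken as inhibition.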
# [1] = CCTE_Harrill_HTTr_Viability_MCF7: CCTE's 6-hour Cell Viability Assessment for the High-Throughput Transcriptomics (HTTr) Platform, in MCF-7 cells cultured in DMEM + 10% fetal bovine serum, Harrill Lab (AID 2284010)
# Method in brief: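 Eight-point concentration series, six-hour exposure. Propidium iodide exclusion imaged to assess membrane integrity as a cytotoxicity readout; bidirectional fitting was done with DMSO as negative control and activity baseline.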
# [2] = CCTE_Harrill_HTTr_Apoptosis_MCF7: CCTE's 6-hour Apoptosis Assessment for the High-Throughput Transcriptomics (HTTr) Platform, in MCF-7 cells cultured in DMEM + 10% fetal bovine serum, Harrill Lab (AID 2284011)
# Method in brief: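 MCF-7 cells in DMEM + 10% FBS exposed 6 h to chemicals over an eight-point dilution series. Caspase-3/7 activation imaged by high-content CellEvent Green staining; fitted bidirectionally versus DMSO.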
# [3] = biological target: Nucleoli Translocation, AR (gene 367) (UniProt P10275); experiment: UPITT_HCI_U2OS_AR_TIF2_Nucleoli_Antagonist: University of Pittsburgh U2OS Androgen Receptor-Transcriptional Intermediary Factor 2 (AR-TIF2) Antagonism High Content Imaging Assay for Nucleoli Translocation (AID 2283997; active = hit-call score of the fitted dose curve at least 0.9, where 1 is the maximum)
# Chain of Nucleoli Translocation, AR (gene 367) (P10275 whole entry, looked up): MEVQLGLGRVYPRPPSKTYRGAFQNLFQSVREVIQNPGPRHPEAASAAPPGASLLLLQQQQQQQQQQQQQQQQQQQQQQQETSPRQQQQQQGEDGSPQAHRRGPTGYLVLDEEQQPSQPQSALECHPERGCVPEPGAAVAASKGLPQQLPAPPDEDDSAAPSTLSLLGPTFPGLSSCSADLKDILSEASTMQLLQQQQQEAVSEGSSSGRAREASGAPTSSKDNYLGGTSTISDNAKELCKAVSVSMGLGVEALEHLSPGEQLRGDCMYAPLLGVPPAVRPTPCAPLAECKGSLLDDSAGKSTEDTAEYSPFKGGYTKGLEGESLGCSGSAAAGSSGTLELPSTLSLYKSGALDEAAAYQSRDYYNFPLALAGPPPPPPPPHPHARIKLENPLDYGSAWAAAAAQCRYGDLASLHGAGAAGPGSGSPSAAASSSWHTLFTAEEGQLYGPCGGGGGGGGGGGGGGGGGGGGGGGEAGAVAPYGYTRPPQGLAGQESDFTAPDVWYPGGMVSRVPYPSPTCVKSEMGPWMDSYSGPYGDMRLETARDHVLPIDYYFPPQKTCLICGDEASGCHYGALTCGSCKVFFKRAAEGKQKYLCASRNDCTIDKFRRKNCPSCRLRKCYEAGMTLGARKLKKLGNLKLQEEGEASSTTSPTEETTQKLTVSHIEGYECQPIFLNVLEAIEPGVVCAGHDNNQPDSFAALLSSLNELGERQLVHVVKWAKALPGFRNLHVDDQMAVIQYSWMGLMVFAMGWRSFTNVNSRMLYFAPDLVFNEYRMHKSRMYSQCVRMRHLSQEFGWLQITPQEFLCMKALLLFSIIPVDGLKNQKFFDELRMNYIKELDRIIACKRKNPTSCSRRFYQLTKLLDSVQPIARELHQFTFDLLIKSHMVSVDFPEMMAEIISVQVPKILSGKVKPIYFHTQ
# Method in brief: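 Antagonism is read as loss of nucleolar AR-RFP signal relative to DHT, imaged in U2OS cells also carrying GFP-TIF2. Compounds screened at 20 uM final, 0.2% DMSO; primary actives retested in triplicate.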
# [4] = biological target: Nucleoli Translocation, AR (gene 367) (UniProt P10275); experiment: UPITT_HCI_U2OS_AR_TIF2_Nucleoli_Agonist: University of Pittsburgh U2OS Androgen Receptor-Transcriptional Intermediary Factor 2 (AR-TIF2) Agonism High Content Imaging Assay for Nucleoli Translocation (AID 2283998; active = hit-call score of the fitted dose curve at least 0.9, where 1 is the maximum)
# Method in brief: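 U2OS cells expressing RFP-tagged human AR and GFP-tagged TIF2; red fluorescence in nucleoli quantified by high-content imaging. Primary screen at 20 uM final (0.2% DMSO); concentration-response 0.195–50 uM (0.5% DMSO), fitted upward versus DMSO.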
# [5] = biological target: Ratio of Nucleoli Translocation and Cytoplasm, AR (gene 367) (UniProt P10275); experiment: UPITT_HCI_U2OS_AR_TIF2_Nucleoli_Cytoplasm_Ratio_Antagonist: University of Pittsburgh U2OS Androgen Receptor-Transcriptional Intermediary Factor 2 (AR-TIF2) Antagonism High Content Imaging Assay for Ratio of Nucleoli Translocation and Cytoplasm (AID 2283999; active = hit-call score of the fitted dose curve at least 0.9, where 1 is the maximum;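 also: antagonists lower the DHT-driven ratio of nucleolar to cytoplasmic red signal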)
# Chain of Ratio of Nucleoli Translocation and Cytoplasm, AR (gene 367) (P10275 whole entry, looked up): as above
# Method in brief: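 This antagonist-mode endpoint tracks AR-RFP localisation, the nucleolus-to-cytoplasm intensity ratio, in TIF2-GFP-coexpressing U2OS cells. DMSO stays at or below 0.5%; testing spans 20 uM single-dose and 0.195–50 uM series, with DHT setting the activity baseline.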
# [6] = biological target: Ratio of Nucleoli Translocation and Cytoplasm, AR (gene 367) (UniProt P10275); experiment: UPITT_HCI_U2OS_AR_TIF2_Nucleoli_Cytoplasm_Ratio_Agonist: University of Pittsburgh U2OS Androgen Receptor-Transcriptional Intermediary Factor 2 (AR-TIF2) Agonism High Content Imaging Assay for Ratio of Nucleoli Translocation and Cytoplasm (AID 2284000; active = hit-call score of the fitted dose curve at least 0.9, where 1 is the maximum;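 also: hits raise the red nucleolar to cytoplasm ratio above vehicle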)
# Method in brief: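 Compounds tested at 20 uM final in primary screen (0.2% DMSO) and 0.195-50 uM final in dose-response (0.5% DMSO). Imaging of human U2OS cells bearing RFP-AR and GFP-TIF2; endpoint is nucleoli/cytoplasm red signal ratio, positive direction relative to DMSO.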
# [7] = CCTE_Shafer_MEA_acute_spike_number: CCTE's Neural Acute Assay for Total Number of Spikes, Shafer Lab (AID 2284008);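 as to AC50: curve fitted for decrease in spike count so AC50 reflects inhibitors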
# Method in brief: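 Rat primary cortical neurons on 48-well MEA plates, DIV 13 or 15, at 37 C. 40 min baseline then 40 min with compound (0.03-40 uM); spikes detected at 8x rms noise, expressed as percent change from baseline.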
# [8] = CCTE_Shafer_MEA_acute_firing_rate_mean: CCTE's Neural Acute Assay for Mean Firing Rate, Shafer Lab (AID 2284009);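 also: analyzed for loss of signal so actives lower firing rate relative to DMSO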
# Method in brief: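 Primary rat cortical neurons on 16-electrode MEA wells were exposed on DIV 13 or 15 to compound (0.03-40 uM). Spike counts per recording time, averaged over electrodes, were compared between 40-min baseline and 40-min post-exposure recordings as percent change.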
# [9] = CCTE_Harrill_HTTr_Viability_PRF_DMEM_24hr: (Pilot) CCTE's 24-hour Cell Viability Assessment for the High-Throughput Transcriptomics (HTTr) Platform, in MCF-7 cells cultured in phenol red-free DMEM + 10% charcoal-stripped fetal bovine serum, Harrill Lab (AID 2283980)
# Method in brief: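 Propidium iodide exclusion imaged at 24 h after dosing scores viability; cells were MCF-7 grown in phenol red-free DMEM plus 10% charcoal-stripped serum, tested in eight concentrations, fitted in both directions against DMSO.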
# [10] = CCTE_Harrill_HTTr_Apoptosis_DMEM_6hr: (Pilot) CCTE's 6-hour Apoptosis Assessment for the High-Throughput Transcriptomics (HTTr) Platform, in MCF-7 cells cultured in DMEM + 10% fetal bovine serum, Harrill Lab (AID 2283981)
# Method in brief: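 MCF-7 cells grown in DMEM + 10% FBS were exposed for 6 hours to an eight-point dilution series. CellEvent Caspase 3/7 Green signal was imaged; activity fitted bidirectionally against DMSO.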
# [11] = CCTE_Harrill_HTTr_Apoptosis_DMEM_12hr: (Pilot) CCTE's 12-hour Apoptosis Assessment for the High-Throughput Transcriptomics (HTTr) Platform, in MCF-7 cells cultured in DMEM + 10% fetal bovine serum, Harrill Lab (AID 2283982)
# Method in brief: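 Caspase-3/7 activity was measured by high-content imaging (CellEvent Caspase 3/7 Green) after a 12-hour exposure of MCF-7 cells grown in DMEM with 10% FBS. Eight-point concentration series, fitted bidirectionally against vehicle.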
# [12] = CCTE_Harrill_HTTr_Apoptosis_DMEM_24hr: (Pilot) CCTE's 24-hour Apoptosis Assessment for the High-Throughput Transcriptomics (HTTr) Platform, in MCF-7 cells cultured in DMEM + 10% fetal bovine serum, Harrill Lab (AID 2283983)
# Method in brief: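 Caspase-3/7 activity read by high-content imaging (CellEvent Green reagent) 24 h after dosing. MCF-7 cells grown in DMEM with 10% FBS received an eight-point concentration series; fits were bidirectional versus DMSO.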
# [13] = CCTE_Harrill_HTTr_Apoptosis_PRF_DMEM_6hr: (Pilot) CCTE's 6-hour Apoptosis Assessment for the High-Throughput Transcriptomics (HTTr) Platform, in MCF-7 cells cultured phenol red-free DMEM + 10% charcoal-stripped fetal bovine serum, Harrill Lab (AID 2283984)
# Method in brief: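 Caspase-3/7 activity (CellEvent Green) read by high-content imaging 6 h after dosing, eight concentrations. Cells: MCF-7, phenol red-free DMEM with 10% charcoal-stripped serum. Curves fit both directions against DMSO.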
# [14] = CCTE_Harrill_HTTr_Apoptosis_PRF_DMEM_24hr: (Pilot) CCTE's 24-hour Apoptosis Assessment for the High-Throughput Transcriptomics (HTTr) Platform, in MCF-7 cells cultured in phenol red-free DMEM + 10% charcoal-stripped fetal bovine serum, Harrill Lab (AID 2283986)
# Method in brief: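 Eight concentrations tested for 24 h on MCF-7 grown in charcoal-stripped serum, phenol red-free DMEM. High content imaging of CellEvent Caspase 3/7 Green signal gives apoptosis read-out, fitted both ways relative to DMSO.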
# [15] = CCTE_Simmons_MITO_basal_resp_rate: CCTE's HepG2 Seahorse XF Respirometric Screening Assay at Basal Respiratory State, Simmons Lab (AID 2284001); conditions: actives raise or lower the signal
# Method in brief: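 Basal-phase OCR in HepG2 cells, read at 6-min intervals across a 72-min run, with test compound injected at 125 nM–100 uM final (7 points). Fitted both directions against DMSO; three biological replicates per concentration.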
# [16] = CCTE_Simmons_MITO_max_resp_rate: CCTE's HepG2 Seahorse XF Respirometric Screening Assay at Maximal Respiratory State [uncoupled], Simmons Lab (AID 2284002); conditions: actives raise or lower the signal
# Method in brief: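 HepG2 oxygen consumption measured on Seahorse XF after FCCP uncoupling, following test compound injection; 7 concentrations from 125 nM to 100 uM final. Readings every 6 min over 72 min, three biological replicates; bidirectional fit versus DMSO.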
# [17] = CCTE_Simmons_MITO_inhib_resp_rate: CCTE's HepG2 Seahorse XF Respirometric Screening Assay at Inhibited Respiratory State [full ETC block], Simmons Lab (AID 2284006); conditions: actives raise or lower the signal
# Method in brief: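 Test chemicals at seven final concentrations (125 nM–100 uM) in three biological replicates, with DMSO as vehicle. HepG2 oxygen consumption was then tracked on a Seahorse XF96 for 72 min through FCCP and rotenone/antimycin A phases, with the inhibited-phase rate as the endpoint.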
# [18] = CCTE_Simmons_MITO_viability: CellTiter-Glo Viability Assessment for CCTE's HepG2 Seahorse XF Respirometric Screening Assay [post-hoc], Simmons Lab (AID 2284007; active = hit-call score of the fitted dose curve at least 0.9, where 1 is the maximum)
# Method in brief: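 Post-hoc viability check on the HepG2 respirometry plates: luciferase-based ATP signal measured once, after 90 min compound exposure spanning 125 nM–100 uM final. Activity was referenced to DMSO as baseline.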
# [19] = TOX21_TR_RXR_BLA_Antagonist_Followup_viability: Viability Assessment in the Tox21 Thyroid Hormone Receptor beta Retinoid X Receptor alpha (RXRa) Antagonism Beta-lactamase (BLA) Follow-Up Assay (AID 2283979; active = hit-call score of the fitted dose curve at least 0.9, where 1 is the maximum)
# Method in brief: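 Follow-up compounds (11 concentrations, triplicate) were incubated 16 h at 37C/5% CO2 with HEK293T RXRa-bla cells seeded at 2,500/well in charcoal-stripped-serum medium. ATP content by CellTiter-Glo luminescence gave viability; curves fitted in both directions against DMSO.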
smiles,measurement,setting,value
S=C(S)NCCNC(=S)S.[Mn+2].[S-]C([S-])=NCCN=C([S-])[S-].[Zn+2],AC50,DIO1 (gene 1733),29.5 µM (active) and 50 µM (active)
same,outcome,[1],inactive
same,outcome,[2],inactive
CSC(=O)c1cccc2nnsc12,AC50,[3],50 µM (active)
same,outcome,[4],inactive
same,outcome,[5],inactive
same,outcome,[6],inactive
same,outcome,[7],inactive
same,outcome,[8],inactive
same,outcome,[1],inactive
same,outcome,[2],inactive
CCOC(=O)COc1cc(-n2ncc(C(F)(F)F)c(C)c2=O)c(F)cc1Cl,outcome,[4],inactive
same,outcome,[6],inactive
same,outcome,[1],inactive
same,outcome,[2],inactive
CCCN(CCC)C(=O)SCC,outcome,[3],inactive
same,outcome,[4],inactive
same,outcome,[6],inactive
same,outcome,[1],inactive
same,outcome,[2],inactive
CC(=O)S[C@@H]1CC2=CC(=O)CC[C@]2(C)[C@H]2CC[C@@]3(C)[C@@H](CC[C@@]34CCC(=O)O4)[C@H]12,outcome,[3],inactive
same,outcome,[5],inactive
same,outcome,[1],inactive
same,outcome,[2],inactive
CCOC(=O)C(C)Oc1ccc(Oc2nc3ccc(Cl)cc3o2)cc1 (stereo not drawn),outcome,[3],inactive
same,outcome,[5],inactive
same,outcome,[1],inactive
same,outcome,[2],inactive
CN(C)C(=O)Nc1ccc(Cl)c(Cl)c1,outcome,[3],inactive
same,outcome,[5],inactive
same,outcome,[1],inactive
same,outcome,[2],inactive
O=C(c1ccccc1)C1CCCCC1,outcome,[3],inactive
same,outcome,[4],inactive
same,outcome,[5],inactive
same,outcome,[6],inactive
same,outcome,[7],inactive
same,outcome,[8],inactive
S=C([S-])NCCNC(=S)[S-].[Mn+2],outcome,[9],inactive
same,outcome,[10],inactive
same,outcome,[11],inactive
same,outcome,[12],inactive
same,outcome,[13],inactive
same,outcome,[14],inactive
same,AC50,DIO1 (gene 1733),35.7 µM (active)
same,outcome,[1],inactive
same,outcome,[2],inactive
CC1(C)C(C=C(Cl)Cl)C1C(=O)OCc1cccc(Oc2ccccc2)c1 (stereo not drawn),outcome,[3],inactive
same,outcome,[5],inactive
same,outcome,[6],inactive
same,outcome,[7],inactive
same,outcome,[8],inactive
same,outcome,[1],inactive
same,outcome,[2],inactive
N[C@@H](Cc1cc(I)c(Oc2ccc(O)c(I)c2)c(I)c1)C(=O)O,outcome,[9],inactive
same,outcome,[10],inactive
same,outcome,[11],inactive
same,outcome,[12],inactive
same,outcome,[13],inactive
same,outcome,[14],inactive
same,AC50,[15],6.61 µM (active)
same,outcome,[16],inactive
same,outcome,[17],inactive
same,outcome,[1],inactive
same,outcome,[2],inactive
C=CCOC(Cn1ccnc1)c1ccc(Cl)cc1Cl (stereo not drawn),outcome,[9],inactive
same,outcome,[10],inactive
same,outcome,[11],inactive
same,outcome,[12],inactive
same,outcome,[13],inactive
same,outcome,[14],inactive
same,AC50,[15],24.3 µM (active)
same,AC50,[16],38.2 µM (active)
same,outcome,[17],inactive
same,outcome,[18],inactive
same,AC50,[7],6.09 µM (active)
same,AC50,[8],6.09 µM (active)
same,outcome,[1],inactive
same,outcome,[2],inactive
N#CSCSc1nc2ccccc2s1,AC50,[3],9.92 µM (active)
same,AC50,[4],13 µM (active)
same,AC50,[5],32.4 µM (active)
same,AC50,[6],12.8 µM (active)
same,AC50,[15],15.1 µM (active)
same,AC50,[16],22.7 µM (active)
same,outcome,[17],inactive
same,outcome,[18],inactive
same,outcome,[7],inactive
same,outcome,[8],inactive
same,outcome,[1],inactive
same,outcome,[2],inactive
C[C@]12C[C@H](O)[C@H]3[C@@H](CCC4=CC(=O)CC[C@@]43C)[C@@H]1CC[C@@H]2C(=O)CO,outcome,[19],inactive
same,AC50,[15],42 µM (active)
same,outcome,[16],inactive
same,outcome,[18],inactive
same,outcome,[1],inactive
same,outcome,[2],inactive
CCSC(=O)N(CC(C)C)CC(C)C,outcome,[3],inactive
same,outcome,[4],inactive
same,outcome,[5],inactive
same,outcome,[6],inactive
same,outcome,[1],inactive
same,outcome,[2],inactive
